Screening data (PubChem BioAssay)
HCV inh = inhibitors of hepatitis C virus infection | Potency, µM (series often up to 41.8 µM), for the others: at the highest dose activity change, negative = inhibition, hits mostly inhibitors | Huh7.5.1 HCVcc-Cre infection, luciferase reporter, 44 h | 340,000 tested, 3.4% active
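Infectious HCVcc-Cre (~0.5 moi) was added to cells just after compound, with cells seeded 4 h earlier at 1,000 per well. Luciferase activity after 44 h culture reported infection; substrate was incubated 15 min at room temperature before reading.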
Sm TGR inh = S. mansoni TGR enzyme inhibition. Potency, µM (top dose mostly 114 µM), for the others: top-dose activity change, negative = inhibition, usual class: inhibitors. AID 485364. Q962Y6. 360,000 tested, 3% active. purified TGR, DTNB reduction, TNB absorbance 405 nm; further: nearly all actives have a fitted effect of over 60% in size
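TGR 20 nM + NADPH 100 uM (dispensed conc.), cpd preinc 15 min RT; start with NADPH (500 uM addition) then DTNB (15 mM addition). Kinetic TNB absorbance, 405 nm filter. Four-parameter Hill fit across titration.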
Marburg entry inh = blocks Marburg virus binding to or entry into cells; Marburg virus pseudotyped entry inhibition, cell reporter; Potency, µM (series often up to 37.8 µM), inactives show at the highest dose activity change, negative = inhibition, usual class: inhibitors; 300,000 tested, 1.8% active; AID 540276; calls by dose curve; tested in HEK293 cells
RE007 growth inh = less growth of the S. pombe RE007 Vpr strain; S. pombe RE007 Vpr strain, BacTiter-Glo ATP luminescence, 24 h; 360,000 tested, 0.21% active; Potency, µM (highest dose often 92.2 µM), inactives show at the highest dose activity change, negative = less growth, actives largely listed as inhibitors; AID 651644; active means well fitted falling curve with a large enough effect; inconclusive means small, poorly fitted or top-dose-only effect; inactive means no such curve, though single readings can be large or run the other way; further: nearly all actives have a fitted effect of over 50% in size
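Fission yeast strain RE007, carrying one chromosomally integrated HIV-1 vpr copy, was seeded at OD 0.01 in PMG+AL medium with 23 nL pinned compound. After 24 h at 30 °C and 99% humidity, viability was read by BacTiter-Glo luminescence.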
FMDV antiviral = blocks foot and mouth disease virus. FMDV antiviral cell-based qHTS. Potency, µM (titrated, usually from 57.9 µM), inactives show at the highest dose activity change, negative = inhibition, usual class: inhibitors. 410,000 tested, 1.2% active; calls by dose curve; tested in HEK293T cells; further: read-out not given here; nearly all actives have a fitted effect of over 45% in size
Lassa entry inh = Lassa virus entry inhibition | Lassa virus pseudotype entry inhibition, cell reporter | Potency, µM (titrated, usually from 37.9 µM), for inactives: at the top dose activity change, negative = inhibition, usual class: inhibitors | 300,000 tested, 1.2% active; calls by dose curve; tested in HEK293 cells; further: nearly all actives have a fitted effect of over 50% in size
An asterisk follows results filed as active; [ ] = dose if it differs, or a comment. Shown are actives, neighbours in structure and some others; about 7.2% of the full set was active somewhere. Unless noted, the call rests on the fitted dose curve; in most records, active means well fitted curve in the direction sought with a large enough effect; inconclusive means small, poorly fitted or top-dose-only effect, or another doubt; inactive means no such curve, though single readings can be large; an effect the other way counts as inactive or inconclusive. On the % scale 0 is the no-effect control and ±100 the full control effect; potency means the concentration at half of the fitted maximal effect.

Screening COc1ccccc1-c1cncnc1NCc1cccnc1 returned FMDV antiviral 9%.
CCN(CC)c1nc(Nc2ccccc2)nc(Oc2ccc(C(=O)OC)cc2)n1 was read as HCV inh inconclusive, Sm TGR inh 32%, Marburg entry inh inconclusive, RE007 growth inh -15%, FMDV antiviral inconclusive and Lassa entry inh 2%.
For Cc1nc2c(-c3ccccc3)c[nH]n2c(=O)c1Cc1ccccc1 the results were HCV inh inconclusive, Sm TGR inh -7%, Marburg entry inh 9.2µM*, RE007 growth inh 3%, FMDV antiviral -8% and Lassa entry inh inconclusive.
`Cc1cccc(CNC(=O)c2cnn(-c3ncc4c(n3)-c3ccccc3CC4)c2C2CC2)n1` gave FMDV antiviral 4%.
Screening CCN1C(=O)C(=Cc2ccc(C)s2)C(=O)N(CC)C1=S returned HCV inh 5%, Sm TGR inh 0%, Marburg entry inh inconclusive, RE007 growth inh -2%, FMDV antiviral 40µM* and Lassa entry inh inconclusive.
Screening NC(N)=N/N=C/c1cc([N+](=O)[O-])ccc1O returned HCV inh 12%, Sm TGR inh -20%, Marburg entry inh inconclusive, RE007 growth inh -27%, FMDV antiviral -8% and Lassa entry inh 21%.
`Cc1c(C)c2c(OCC(=O)N[C@@H](C)C(=O)O)cc3c(c2oc1=O)CCC(C)(C)O3` gave HCV inh 3%, Sm TGR inh 2%, Marburg entry inh 8%, RE007 growth inh -2%, FMDV antiviral -8% and Lassa entry inh -4%.
Screening COc1ccccc1CN1CCCC2(CCN(C(=O)c3cnccn3)CC2)C1 returned FMDV antiviral -5%.
Screening CC1=CC[C@@H](COc2ccccc2)O[C@@]2(C1)C(=O)N(CC1CC1)c1ccccc12 returned Marburg entry inh 20%[14.2 µM].
Screening Cc1ccc(CNc2ccc(O)cc2)cc1 returned HCV inh -20%, Sm TGR inh 11µM*, Marburg entry inh inconclusive, RE007 growth inh -8%, FMDV antiviral 20% and Lassa entry inh inconclusive.
Screening Cc1ccccc1OCCCCn1cnc2ccccc21 returned HCV inh 7.9µM*, Sm TGR inh -4%, Marburg entry inh -22%, RE007 growth inh -15%, FMDV antiviral -23% and Lassa entry inh -2%.
`CCOc1ccccc1N1CCN(C(=O)c2ccc(Cl)c(S(=O)(=O)N3CCCCC3)c2)CC1` gave HCV inh 10µM*, Sm TGR inh -3%, Marburg entry inh inconclusive, RE007 growth inh 0%, FMDV antiviral 32µM* and Lassa entry inh inconclusive.
Screening COC1C(OC(=O)c2ccc(C)[nH]2)C(O)C(Oc2ccc3c(O)c(NC(=O)c4ccc(O)c(CC=C(C)C)c4)c(=O)oc3c2Cl)OC1(C)C (configuration not stated) returned HCV inh 1.6µM*, Sm TGR inh 2%, RE007 growth inh 7% and FMDV antiviral 40µM*.
`O=C(NC1CCCCC1)Oc1cc2oc(=O)sc2cc1Br` gave HCV inh -2%, Sm TGR inh 3.2µM*, Marburg entry inh 27%, RE007 growth inh inconclusive, FMDV antiviral inconclusive and Lassa entry inh 14%.
CCCC(=O)Nc1nc2ccc(OC)cc2s1 was read as HCV inh inconclusive, Sm TGR inh -1%, RE007 growth inh -21% and FMDV antiviral 47%.
Screening N[C@@H](Cn1c2c(c(=O)[nH]c1=O)CCC2)C(=O)O returned FMDV antiviral -17%.
Screening Cc1cccc(N2CCN(C(c3ccccc3)c3nnnn3C(C)(C)C)CC2)c1C (configuration not stated) returned HCV inh 2%, Sm TGR inh -2%, Marburg entry inh inconclusive, RE007 growth inh 2%, FMDV antiviral -7% and Lassa entry inh 3.3µM*.
CCC1CCCCN1C(=O)CCc1nnc(Cc2c[nH]c3ccccc23)o1 (configuration not stated) was read as HCV inh 2%, Sm TGR inh 25µM*, RE007 growth inh -8% and FMDV antiviral 7%.
